The source made the active and inactive calls.
Assays:
[1] = system: Plasmodium falciparum Sir2 (PF13_0152, Sir2A); experiment: pfSir2 binders on small-molecule microarrays, primary screen, biochemical, small-molecule microarray, 635 nm fluorescence (AID 1098); conditions: small-molecule microarray binding, fluorescence 635 nm; higher = more signal;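 also: score merges spot fluorescence intensity with its signal-to-noise ratio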
[2] = small-molecule microarray binders of probe aDKK1, primary screen, biochemical, biotinylated probe, 635/667 nm fluorescence (AID 1099); conditions: higher = more signal;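 also: score merges 667nm spot fluorescence with signal to noise across triplicate slides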
[3] = small-molecule microarray binders of probe aCHRDL2, primary screen, biochemical, biotinylated probe, 635/667 nm fluorescence (AID 1100); conditions: higher = more signal
[4] = splicing luciferase reporter signal modulators, primary screen, spliceosome inhibition project, cell-based, HEK293, splice +/- reporter (AID 1101); conditions: luminescence, 24 h, higher = more signal, called active from +8 up or from −8 down;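 also: HEK293 cells carrying a splicing-competent luciferase reporter gene; test concentration not given here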
[5] = biological target: Fibroblast growth factor 10 (Homo sapiens) (UniProt O15520); experiment: FGF10 binders on small-molecule microarrays, primary screen, biochemical, small-molecule microarray, 635 nm fluorescence (AID 1102); conditions: FGF10 binding, fluorescence 635 nm, higher = more signal
[6] = system: glycogen synthase kinase-3 (GSK3A per assay name; protocol says GSK3B); experiment: GSK3 binders on small-molecule microarrays, primary screen, biochemical, small-molecule microarray, 635 nm fluorescence, GSK3A (AID 1103); conditions: small-molecule microarray binding, fluorescence 635 nm; higher = more signal; also: the record names both GSK3A and GSK3B
[7] = biological target: Epidermal growth factor receptor (Homo sapiens) (UniProt P00533); experiment: EGFR binders on small-molecule microarrays, primary screen, biochemical, small-molecule microarray, 635 nm fluorescence (AID 1104); conditions: EGFR binding, higher = more signal;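 also: score merges 667 nm emission intensity with spot signal to noise over triplicate slides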
[8] = biological target: Follistatin-related protein 3 (Homo sapiens) (UniProt O95633); experiment: FSTL3 binders on small-molecule microarrays, primary screen, biochemical, small-molecule microarray, 635 nm fluorescence (AID 1105); conditions: FSTL3 binding, higher = more signal;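 also: score merges emission near 667 nm and signal to noise per printed spot across three slides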
[9] = biological target: Dickkopf-related protein 1 (Homo sapiens) (UniProt O94907); experiment: DKK1 binders on small-molecule microarrays, primary screen, biochemical, small-molecule microarray, 635 nm fluorescence scan (AID 1106); conditions: DKK1 binding, higher = more signal;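 also: score merges emission near 667 nm with signal to noise over three replicate slides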
[10] = system: Inhibin beta A chain (activin A); experiment: INHBA (activin A) binders on microarrays, primary screen, biochemical, small-molecule microarray, 635 nm fluorescence scan (AID 1107); conditions: small-molecule microarray binding, higher = more signal;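 also: mouse activin A protein probed at 4.33 µg/mL on printed slides; score merges bound-protein fluorescence near 667 nm with spot signal-to-noise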
[11] = system: Human papillomavirus type 1a protein E7 (residues 44-93); experiment: HPV1a E7 fragment binders on microarrays, primary screen, biochemical, small-molecule microarray, residues 44-93, 635 nm fluorescence (AID 1108); conditions: small-molecule microarray binding, fluorescence 635 nm; higher = more signal;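 also: E7 fragment applied at 1 µg/mL in TBST for 1 h at 4 C; score combines spot fluorescence with its signal to noise ratio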
[12] = modulators of HCV replicon luciferase signal, primary screen, HCV replication inhibitor project, Huh7 cells, luciferase reporter (AID 1109); conditions: 48 h, higher = more signal;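 also: huh7 hepatoma cells harbouring a luciferase neomycin HCV replicon reporter; luciferase luminescence as measure of HCV replicon replication; test concentration not given here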
[13] = biological target: Left-right determination factor 2 (Homo sapiens) (UniProt O00292); experiment: LEFTY2 binders on small-molecule microarrays, primary screen, biochemical, small-molecule microarray, 635 nm fluorescence scan (AID 1110); conditions: LEFTY2 binding, higher = more signal
[14] = biological target: Calmodulin-1 (Homo sapiens) (UniProt P0DP23); experiment: CALM1 binders on microarrays, EGTA buffer, profiling panel, biochemical, small-molecule microarray, Cy5-labelled CALM1 (AID 1111); conditions: Cy5-CALM1 binding fluorescence, higher = more signal;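 also: labelled calmodulin applied in Tris saline Tween buffer holding calcium plus EGTA and DTT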
[15] = biological target: Calmodulin-1 (Homo sapiens) (UniProt P0DP23); experiment: calcium-bound CALM1 binders on microarrays, profiling panel, artefact control for SMM control-protein annotation, biochemical, small-molecule microarray, Cy5-labelled CALM1, plus calcium (AID 1112); conditions: Cy5-CALM1 binding fluorescence, higher = more signal;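 also: score merges spot fluorescence with signal to noise from triplicate slides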
[16] = small-molecule microarray binders of probe aWnt5a, primary screen, biochemical, biotinylated probe, 635/667 nm fluorescence (AID 1113); conditions: higher = more signal;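 also: score merges 667 nm fluorescence intensity with signal-to-noise per printed feature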
[17] = small-molecule microarray binders of probe aShh, primary screen, biochemical, biotinylated probe, 635/667 nm fluorescence (AID 1114); conditions: higher = more signal;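 also: probe is biotin-labelled aShh protein from a stem cell growth factor screen; measures binding of labelled protein to compounds printed on the slide; score merges feature fluorescence at 667 nm with signal-to-noise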
[18] = small-molecule microarray binders of probe aNog, primary screen, biochemical, biotinylated probe, 635/667 nm fluorescence (AID 1115); conditions: higher = more signal;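 also: probe is biotinylated aNog protein used at 0.15 µg/mL for 1 h at 4 C; z-score combines 667 nm fluorescence of each spot with its signal to noise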
[19] = biological target: Torsin-1A-interacting protein 1 (Homo sapiens) (UniProt Q5JTV8); experiment: LAP1 binders from COS7 cell lysate, primary screen, small-molecule microarray, 635/667 nm fluorescence (AID 1116); conditions: COS7-hLAP1 lysate binding, 635 nm fluorescence, higher = more signal
[20] = biological target: Alpha-bungarotoxin (Bungarus multicinctus) (UniProt P60615); experiment: alpha-bungarotoxin binders on microarray, profiling panel, artefact control for SMM control protein annotation, biochemical, small-molecule microarray, Alexa647 label, 635/667 nm fluorescence (AID 1117); conditions: alpha-BTX-A647 binding fluorescence, higher = more signal
Alpha-bungarotoxin (Bungarus multicinctus), sequence (P60615 whole entry, looked up): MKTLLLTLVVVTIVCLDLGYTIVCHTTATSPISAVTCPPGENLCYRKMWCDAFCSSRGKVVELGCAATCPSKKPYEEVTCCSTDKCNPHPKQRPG

Follistatin-related protein 3 (Homo sapiens), sequence (O95633 whole entry, looked up): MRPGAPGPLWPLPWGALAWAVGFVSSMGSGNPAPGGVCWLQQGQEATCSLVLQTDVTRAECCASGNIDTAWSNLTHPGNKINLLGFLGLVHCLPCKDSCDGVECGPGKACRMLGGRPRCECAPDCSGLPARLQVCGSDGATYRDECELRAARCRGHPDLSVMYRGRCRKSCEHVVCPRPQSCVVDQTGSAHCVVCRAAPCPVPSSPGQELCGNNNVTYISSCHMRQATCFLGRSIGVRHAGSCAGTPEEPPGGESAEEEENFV
Epidermal growth factor receptor (Homo sapiens), sequence (P00533 whole entry, looked up): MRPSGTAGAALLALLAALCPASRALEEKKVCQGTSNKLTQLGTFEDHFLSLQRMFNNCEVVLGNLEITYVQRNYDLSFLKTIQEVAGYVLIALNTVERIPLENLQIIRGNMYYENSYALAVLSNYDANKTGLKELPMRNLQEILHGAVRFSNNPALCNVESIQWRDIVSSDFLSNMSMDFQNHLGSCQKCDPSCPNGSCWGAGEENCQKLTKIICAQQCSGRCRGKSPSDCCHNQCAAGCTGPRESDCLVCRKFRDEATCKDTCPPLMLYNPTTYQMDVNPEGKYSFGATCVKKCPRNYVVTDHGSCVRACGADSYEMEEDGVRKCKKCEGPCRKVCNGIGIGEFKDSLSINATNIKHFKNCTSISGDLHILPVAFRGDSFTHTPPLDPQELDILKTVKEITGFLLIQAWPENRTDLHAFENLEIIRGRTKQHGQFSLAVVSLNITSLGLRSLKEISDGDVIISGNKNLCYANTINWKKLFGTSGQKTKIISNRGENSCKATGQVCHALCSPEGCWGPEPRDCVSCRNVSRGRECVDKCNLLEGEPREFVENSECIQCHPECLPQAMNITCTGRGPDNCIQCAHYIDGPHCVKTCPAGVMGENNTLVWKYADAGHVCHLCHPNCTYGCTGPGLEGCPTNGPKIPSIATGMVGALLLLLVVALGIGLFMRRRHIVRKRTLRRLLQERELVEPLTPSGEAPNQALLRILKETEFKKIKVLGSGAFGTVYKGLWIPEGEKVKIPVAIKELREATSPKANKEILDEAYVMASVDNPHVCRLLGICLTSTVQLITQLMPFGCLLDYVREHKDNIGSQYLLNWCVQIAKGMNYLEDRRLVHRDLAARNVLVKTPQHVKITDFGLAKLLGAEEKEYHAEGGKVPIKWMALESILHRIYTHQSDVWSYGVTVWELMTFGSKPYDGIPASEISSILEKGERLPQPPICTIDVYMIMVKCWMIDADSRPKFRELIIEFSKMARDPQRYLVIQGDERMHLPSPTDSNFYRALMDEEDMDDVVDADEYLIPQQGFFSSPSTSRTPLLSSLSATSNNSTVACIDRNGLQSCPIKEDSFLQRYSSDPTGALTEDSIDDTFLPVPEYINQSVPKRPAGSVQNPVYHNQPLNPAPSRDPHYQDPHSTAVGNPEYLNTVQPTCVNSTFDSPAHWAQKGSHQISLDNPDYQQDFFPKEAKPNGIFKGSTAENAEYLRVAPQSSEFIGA
Left-right determination factor 2 (Homo sapiens), sequence (O00292 whole entry, looked up): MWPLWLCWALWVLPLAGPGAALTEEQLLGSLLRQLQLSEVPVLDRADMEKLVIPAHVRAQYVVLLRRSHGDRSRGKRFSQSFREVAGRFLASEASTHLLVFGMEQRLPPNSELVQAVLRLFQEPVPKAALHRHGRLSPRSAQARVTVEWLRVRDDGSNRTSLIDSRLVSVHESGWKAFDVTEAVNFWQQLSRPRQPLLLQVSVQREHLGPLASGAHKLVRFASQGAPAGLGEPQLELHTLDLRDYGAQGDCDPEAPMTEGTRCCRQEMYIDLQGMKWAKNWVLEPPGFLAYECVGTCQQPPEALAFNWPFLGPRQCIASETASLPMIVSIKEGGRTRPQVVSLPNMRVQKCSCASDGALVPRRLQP
Torsin-1A-interacting protein 1 (Homo sapiens), sequence (Q5JTV8 whole entry, looked up): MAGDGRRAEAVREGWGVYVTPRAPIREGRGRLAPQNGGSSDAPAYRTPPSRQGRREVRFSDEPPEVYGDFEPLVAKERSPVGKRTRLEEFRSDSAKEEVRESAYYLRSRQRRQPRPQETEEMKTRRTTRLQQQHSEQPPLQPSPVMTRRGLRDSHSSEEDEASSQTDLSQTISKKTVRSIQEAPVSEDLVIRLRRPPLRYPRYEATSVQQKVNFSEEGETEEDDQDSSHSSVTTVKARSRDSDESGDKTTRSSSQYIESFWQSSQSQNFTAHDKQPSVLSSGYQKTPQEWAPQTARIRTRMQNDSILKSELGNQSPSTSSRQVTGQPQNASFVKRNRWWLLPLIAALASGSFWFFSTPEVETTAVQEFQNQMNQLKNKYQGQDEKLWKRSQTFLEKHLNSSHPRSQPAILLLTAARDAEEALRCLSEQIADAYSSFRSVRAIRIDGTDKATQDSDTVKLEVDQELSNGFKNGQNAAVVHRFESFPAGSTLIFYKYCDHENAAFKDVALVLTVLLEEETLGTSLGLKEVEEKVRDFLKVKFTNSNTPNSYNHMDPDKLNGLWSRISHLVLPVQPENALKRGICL
Dickkopf-related protein 1 (Homo sapiens), sequence (O94907 whole entry, looked up): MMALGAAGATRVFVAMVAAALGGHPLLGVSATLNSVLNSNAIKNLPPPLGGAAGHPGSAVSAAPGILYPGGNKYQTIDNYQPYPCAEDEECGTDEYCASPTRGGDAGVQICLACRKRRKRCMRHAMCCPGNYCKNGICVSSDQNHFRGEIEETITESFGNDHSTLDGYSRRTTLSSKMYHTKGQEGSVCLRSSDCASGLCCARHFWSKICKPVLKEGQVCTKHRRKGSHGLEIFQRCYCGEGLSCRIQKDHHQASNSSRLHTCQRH
Fibroblast growth factor 10 (Homo sapiens), sequence (O15520 whole entry, looked up): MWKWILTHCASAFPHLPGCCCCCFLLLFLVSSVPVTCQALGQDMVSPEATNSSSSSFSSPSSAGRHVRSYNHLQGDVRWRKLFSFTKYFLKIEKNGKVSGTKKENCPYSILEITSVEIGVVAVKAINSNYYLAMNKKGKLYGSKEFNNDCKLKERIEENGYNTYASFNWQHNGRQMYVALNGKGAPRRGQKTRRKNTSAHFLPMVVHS

| SMILES | composite z-score [1] | composite z-score [2] | composite z-score [3] | z-score [4] | composite z-score [5] | composite z-score [6] | composite z-score [7] | composite z-score [8] | composite z-score [9] | composite z-score [10] | composite z-score [11] | z-score [12] | composite z-score [13] | composite z-score [14] | composite z-score [15] | composite z-score [16] | composite z-score [17] | composite z-score [18] | composite z-score [19] | composite z-score [20] |
| --- | --- | --- | --- | --- | --- | --- | --- | --- | --- | --- | --- | --- | --- | --- | --- | --- | --- | --- | --- | --- |
| C[C@H]1C2[C@H](Cc3ccccc3)NC(=O)[C@]23C(=O)NCC(=O)N2CCC[C@H]2C(=O)NC/C=C/CCC/C=C/C3[C@@H]2O[C@]12C (stereo not given in full) | 0.38 | -0.398 | -0.269 | -0.0803 (inactive) | -0.568 | -1.26 | -0.681 | -0.618 | -0.233 | 1.55 | -0.484 | 0.478 | -0.693 | -0.738 | -1.2 | -0.0075 | -0.138 | -0.387 | -0.106 | -0.65 |
| COc1ccc([Si](C)(C)[C@@H]2[C@@H](CCn3cc(CCO)nn3)O[C@]3(C(=O)N(Cc4cccc(N5C(=O)c6cccc7cccc5c67)c4)c4ccccc43)[C@H]2C)cc1 | 0.686 | -0.212 | -0.197 | -1.23 (inactive) | 0.648 | 0.433 | 0.0345 | 0.922 | 0.135 | 0.546 | 1.37 | -5.22 | -0.0227 | 0.911 | 0.506 | -0.0256 | -0.0192 | 0.406 | 0.868 | 0.664 |
| CCOC(=O)C1=CC[C@H]2C(=O)N(c3ccccc3)C(=O)[C@@H]12 | 1.67 | 0.143 | 0.0364 | 0.406 (inactive) | 1.19 | 0.571 | 0.55 | 1.01 | 0.56 | 0.304 | 1.51 | -1.36 | 0.791 | 0.802 | -0.513 | 0.027 | -0.0793 | 1.15 | 1.14 | 0.203 |
| [N-]=[N+]=Nc1ccccc1C[C@]1(C(=O)N2CCCCC2)COC(c2ccc(OCCCO)cc2)=N1 | -0.315 | 0.149 | 0.89 | -0.806 (inactive) | 1.28 | 1.3 | -0.214 | 0.615 | -0.482 | 1.01 | 1.44 | -2.43 | -0.241 | 1.35 | 0.234 | 0.117 | -0.217 | -0.673 | 1.03 | 0.465 |
| N#Cc1ccc(C(O)C2C=CC3C(=O)N(c4ccccc4)C(=O)C3N2Nc2ccccc2F)cc1 (stereo not given) | 1.65 | -0.0589 | 0.267 | -1.37 (inactive) | 0.877 | 0.849 | 0.77 | 0.746 | -0.116 | 0.299 | 1.29 | -0.494 | 0.262 | 0.123 | -0.564 | 0.0037 | -0.218 | -0.376 | 0.0448 | 0.175 |
| C=C(/C(=C/C[C@H](OC(=O)c1ccncc1)c1ccc(OCCO)cc1)c1cc(C(=O)OC)ccc1OC)C(C)C | 0.569 | 0.031 | 0.244 | -0.821 (inactive) | 1.42 | -0.534 | -0.114 | 0.487 | 0.178 | 1.13 | 1.08 | -0.939 | 0.17 | 0.959 | -0.218 | -0.128 | 0.111 | 0.108 | 0.296 | 1.72 |
| COCCCNC(=O)[C@]1(Cc2ccccc2)N=C(c2ccc(OCCCO)cc2)O[C@@H]1c1ccccc1CN=[N+]=[N-] | 1.24 | 1.2 | 1.29 | -0.97 (inactive) | 1.49 | 0.98 | 0.25 | 0.721 | -0.0836 | 0.608 | 0.128 | -2.18 | -0.254 | 1.02 | 0.562 | 0.116 | 0.585 | 0.918 | 2.48 | 0.315 |
| CCC(CC)C(O)C1C=CC2C(=O)N(c3ccccc3)C(=O)C2N1Nc1ccccc1 (stereo not given) | 1.52 | 1.29 | 1.15 | -0.326 (inactive) | 0.988 | 1.21 | 0.452 | 1.38 | 0.0269 | 0.555 | 1.29 | 0.372 | 0.0874 | 1.58 | 0.415 | 0.216 | -0.16 | 2.01 | 0.671 | 1.02 |
| CN(C)CCCCCCNC(=O)[C@@H]1C[C@@H]2C(=O)N[C@@H](CCCC[N+](C)(C)C)C(=O)N2[C@@H]1c1ccc(O)cc1 | 0.626 | -0.0429 | -0.397 | -0.0575 (inactive) | 0.421 | 0.467 | -0.144 | 0.0663 | 1.61 | -0.181 | -1.27 | 1.61 | 0.839 | -1.01 | -0.702 | -0.216 | -0.358 | -0.277 | 0.964 | 0.257 |
| COC(=O)[C@@]1(CCC(=O)OC(C)(C)C)N=C(c2ccc(OCCCO)cc2)O[C@H]1c1ccccc1 | 1.22 | 0.592 | 0.997 | 0.509 (inactive) | -0.19 | -0.0344 | -1.03 | -0.808 | -0.239 | 0.501 | 0.255 | -1.79 | -0.211 | 0.0108 | -0.181 | -0.0161 | 0.351 | 0.711 | 0.692 | 0.629 |
| COc1cc(OC)c(C(O)C2C=CC3C(=O)NC(=O)C3N2Nc2ccccn2)cc1Br (stereo not given) | 0.968 | 0.615 | 0.483 | 0.893 (inactive) | 0.689 | 0.398 | 0.807 | 0.835 | 0.815 | 0.811 | 0.19 | 0.742 | 0.586 | 0.0037 | -0.107 | -0.0684 | -0.0769 | -0.461 | 1.17 | 0.484 |

— PubChem BioAssay
